Assay results reported in PubChem BioAssay (NCI).
About 83,000 compounds went through this panel and 20% of them were active in at least one assay; those are over-represented in the sample as a whole.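 Activity criterion: percent growth below 10, measured after cells in 96-well plates were exposed to a single compound concentration for 48 hours.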 Values without a mark were called inactive. Calls of active or inactive are those of the source.

Key:
Assay in all cases: NCI-60 one-dose screen, 48 h (100 = growth as untreated, 0 = no growth, -100 = all killed)
Details in all cases: 10 µM unless noted
NCI-H23 lung = tested on: NCI-H23 lung
NCI-H226 lung = tested on: NCI-H226 lung
NCI-H322M lung = tested on: NCI-H322M lung
HOP-62 NSCLC = tested on: HOP-62 NSCLC
NCI-H460 lung = tested on: NCI-H460 lung
HOP-92 NSCLC = tested on: HOP-92 NSCLC
NCI-H522 lung = tested on: NCI-H522 lung
A549/ATCC NSCLC = tested on: A549/ATCC NSCLC
786-0 renal = tested on: 786-0 renal
COLO 205 colon = tested on: COLO 205 colon
DU-145 prostate = tested on: DU-145 prostate
K-562 leukemia = tested on: K-562 leukemia
MALME-3M melanoma = tested on: MALME-3M melanoma
MDA-MB-231 breast = tested on: MDA-MB-231 breast
RXF 393 renal = tested on: RXF 393 renal
SF-268 CNS = tested on: SF-268 CNS
SF-295 CNS = tested on: SF-295 CNS
SF-539 CNS = tested on: SF-539 CNS
UACC-257 melanoma = tested on: UACC-257 melanoma
M14 melanoma = tested on: M14 melanoma

Row | Compound | growth (NCI-H23 lung) | growth (NCI-H226 lung) | growth (NCI-H322M lung) | growth (HOP-62 NSCLC) | growth (NCI-H460 lung) | growth (HOP-92 NSCLC) | growth (NCI-H522 lung) | growth (A549/ATCC NSCLC) | growth (786-0 renal) | growth (COLO 205 colon) | growth (DU-145 prostate) | growth (K-562 leukemia) | growth (MALME-3M melanoma) | growth (MDA-MB-231 breast) | growth (RXF 393 renal) | growth (SF-268 CNS) | growth (SF-295 CNS) | growth (SF-539 CNS) | growth (UACC-257 melanoma) | growth (M14 melanoma)
1 | COc1ccc(-c2cc(C(=O)OCc3ccc(Br)cc3)nn2-c2ccc(S(C)(=O)=O)cc2)cc1OC | 93.6% | 82% | 90.9% | 75.9% | 91.1% | 69.5% | 52.8% | 78.6% | 75% | 110% | 86.4% | 79.9% | 106% | 70.5% | 62% | 66.5% | 81.4% | 72.4% | 106% | 114%
2 | COc1cc(C=O)ccc1OC(=O)c1cc(-c2ccc(C)cc2)n(-c2ccc(S(C)(=O)=O)cc2)n1 | 101% | 138% | 101% | 102% | 110% | 98.3% | 93.3% | 103% | 102% | 126% | 108% | 86.5% | 102% | 97.3% | 117% | 116% | 103% | 105% | 101% | 109%
3 | COc1ccccc1NC(=O)c1ccc(NC(=O)CCl)s1 | -66% (active) | -34.6% (active) | 94.1% | 41.9% | -16% (active) | -0.226% (active) | -77.3% (active) | -2.86% (active) | -93.4% (active) | 9.16% (active) | 41.1% | -8.7% (active) | -4.74% (active) | -58% (active) | -56.5% (active) | 22.3% | 31.9% | -14.1% (active) | 10.6% | -74.7% (active)
4 | CCC1(OC(=O)c2ccccc2SSCCOC(=O)CCCCC2SCC3NC(=O)NC32)C(=O)OCc2c1cc1n(c2=O)Cc2cc3ccccc3nc2-1 (stereo not given) | 15.4% | 41.6% | 83.6% | 39.4% | 13.3% | 32.7% | 42.3% | 47% | 50.9% | 79.3% | 35.3% | 52.8% | 55.8% | 82.5% | 82% | 38.5% | 5.6% (active) | 29.4% | 12.8% | 40.1%
5 | O=C(Nc1nc2ccccc2s1)Nc1ccccc1Cl | 70.5% | 31.5% | 94.3% | 12.2% | 66.9% | 74.3% | 64.1% | 74.5% | 41% | 97.5% | 99.9% | 86.2% | 79.7% | 51.9% | 73.8% | 77.3% | 45% | 51% | 98.8% | 93.7%
6 | CC[C@]12C=CCN3CC[C@@]4(c5ccc(OC)cc5N(C)[C@H]4[C@@](O)(C(=O)OC)[C@@H]1OC(=O)CCC[P+](c1ccc(OC)cc1)(c1ccc(OC)cc1)c1ccc(OC)cc1)[C@@H]32 | -92.5% (active) | -80.3% (active) | -97.7% (active) | -81.6% (active) | -85.2% (active) | -82.9% (active) | -89.4% (active) | -91.4% (active) | -89.5% (active) | -64.4% (active) | -75.4% (active) | -1.75% (active) | -97.8% (active) | -97% (active) | -92.6% (active) | -34.3% (active) | -93.7% (active) | -98.9% (active) | -93.5% (active) | -88.4% (active)
7 | O=c1[nH]c2ccccc2cc1CSc1ccccc1Nc1nccc(-c2ccc3c(c2)OCO3)n1 | 85.5% | 49.7% | 87.7% | 40.6% | 76.7% | 71.7% | 34.8% | 82.4% | 64.7% | 84.9% | 85.1% | 87.6% | 80.2% | 85.4% | 81.5% | 63.2% | 75.3% | 63.9% | 94.4% | 89.3%
8 | COc1ccc(N=Nc2c(N)nn3c(-c4ccc(F)cc4)ccnc23)cc1 | 43.7% | 87.8% | 84.3% | 34.6% | 64.7% | 100% | 86.5% | 43% | 92.3% | 94.4% | 79.9% | 71.9% | 40.4% | 77.2% | 106% | 83.5% | 87.7% | 67.5% | 81.8% | 51.3%
